# Records with an inconclusive call do not appear. Activity calls are given as the source filed them. Rule for the calls, unless noted: active = hit-call score of the fitted dose curve at least 0.9, where 1 is the maximum; inactive = score below 0.9.
# What was measured:
# [1] = read-out: Secreted IgG (sIgG), gene 3500; test: BSK_BT_sIgG: BioMAP Diversity Plus: BT Assay for Secreted IgG (sIgG) Biomarker Activity (AID 2284226); settings: primary human B cells with PBMC
# Method in brief: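 Secreted IgG from a human primary B cell–PBMC co-culture was measured by ELISA 24 hours after dosing, with DMSO defining baseline activity.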
# [2] = BSK_BT_Bcell_Proliferation: Viability Assessment in the BioMAP Diversity Plus: BT Assay for B cell Proliferation (AID 2284227); settings: primary human B cells with PBMC
# Protocol: BSK_BT is a cell-based, multiplexed-readout assay that uses B cell and peripheral blood mononuclear cells, a human vascular primary cell co-culture, with measurements taken at 24 hours after chemical dosing in a microplate: 96-well plate.BSK_BT_Bcell_Proliferation is an assay component measured in the BSK_BT assay. It measures protein content, a form of viability reporter, as detected with absorbance signals by Sulforhodamine staining technology.Data from the assay component BSK_BT_Bcell_Proliferation was analyzed at the endpoint, BSK_BT_Bcell_Proliferation, in the positive analysis fitting direction relative to DMSO as the negative control and baseline of activity. […]
# (§1) The levels of cell surface (or secreted, indicated by the prefix "s") biomarker endpoints were measured by ELISA. Overt cytotoxicity to cells in confluent adherent cultures (all systems other than the BT system) was assessed by measuring total protein levels using sulforhodamine B (SRB) staining in parallel cultures at the time of biomarker measurements, indicated as SRB endpoints. For proliferation assays for adherent cell types, individual cell types are cultured at sub-confluence and relative cell numbers quantified by SRB staining at time points optimized for each system (48 h: 3C and CASM3C systems; 72 h: BT and HDF3CGF systems; 96 h: SAg system). […] Plates were read after 6 h.
# [3] = read-out: Interleukin 6 (IL6), IL6 (gene 3569); test: BSK_BT_xIL6: BioMAP Diversity Plus: BT Assay for Interleukin 6 (IL6) Biomarker Activity (AID 2284228); settings: primary human B cells with PBMC
# Method in brief: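 Human B cell/PBMC co-culture; secreted IL-6 quantified by Luminex xMAP 24 h after chemical dosing, fitted relative to DMSO. Parallel PBMC viability by Alamar Blue after 1 h pretreatment, 20 ng/mL SEB and TSST-1, 90 h incubation.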
# [4] = read-out: Interleukin 17A (IL17A), IL17A (gene 3605); test: BSK_BT_xIL17A: BioMAP Diversity Plus: BT Assay for Interleukin 17A (IL17A) Biomarker Activity (AID 2284229); settings: primary human B cells with PBMC
# Method in brief: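 Co-culture of human B cells and PBMC, dosed for 24 h in 96-well format. Secreted IL-17A measured with Luminex xMAP; gain-direction fitting against DMSO as baseline.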
# [5] = read-out: Tumor necrosis factor (Homo sapiens) (UniProt P01375); test: BSK_BT_xTNFa: BioMAP Diversity Plus: BT Assay for Tumor necrosis factor alpha (TNF-alpha) Biomarker Activity (AID 2284230); settings: primary human B cells with PBMC
# Method in brief: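 Human primary co-culture of B cells and peripheral blood mononuclear cells; TNF-alpha in supernatant, 24 h post-dose, Luminex multiplex; DMSO = baseline.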
# [6] = read-out: Vascular cell adhesion molecule 1 (VCAM1), VCAM1 (gene 7412); test: BSK_MyoF_VCAM1: BioMAP Diversity Plus: MyoF Assay for Vascular cell adhesion molecule 1 (VCAM1) Biomarker Activity (AID 2284231); settings: primary human lung fibroblasts
# Protocol: BSK_MyoF is a cell-based, multiplexed-readout assay that uses lung fibroblasts, […], with measurements taken at 24 hours after chemical dosing in a microplate: 96-well plate.BSK_MyoF_VCAM1 is an assay component measured in the BSK_MyoF assay. It measures VCAM-1 antibody related to regulation of gene expression using ELISA technology.Data from the assay component BSK_MyoF_VCAM1 was analyzed at the endpoint, BSK_MyoF_VCAM1, in the positive analysis fitting direction relative to DMSO as the negative control and baseline of activity. Using a type of binding reporter, gain or loss-of-signal activity can be used to understand protein changes. […]
# as §1
# [7] = UKN4_HCS_LUHMES_cell_viability: Viability Assessment in the University of Konstanz (UKN) Leist Lab Neurite Outgrowth Assay in human LUHMES cells (UKN4) (AID 2284232)
# Method in brief: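 Human dopaminergic-model LUHMES neurons were exposed to chemicals for 24 h after a 2-day differentiation. Viability was scored by imaging Hoechst H-33342 staining, with activity fitted in both directions relative to DMSO controls.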
# [8] = UKN2_HCS_IMR90_cell_viability: Viability Assessment in the University of Konstanz (UKN) Leist Lab Neural Crest Cell Migration Assay in human induced IMR90 Pluripotent Stem Cells (UKN2) (AID 2284233);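 note: viability of neural crest cells differentiated from IMR90 iPSC measured by calcein-AM fluorescence imaging; cells exposed to compound for 24 h after a 24 h migration phase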
# Method in brief: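 Human IMR90-derived neural crest cells were allowed to migrate for 24 h into a cell-free zone, then exposed to test chemicals for 24 h. Calcein-AM and Hoechst staining with high-content imaging gave viability, analysed against DMSO baseline.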
# [9] = TAMU_HCS_1.5hr_SingleDonor1434_Cytotoxicity: Cytotoxicity Assessment using High-content Screening (HCS) Fluorescent Imaging for the Texas A&M University (TAMU) 1.5-hr Human Induced Pluripotent Stem Cell (iPSC)-derived Cardiotoxicity Assay (AID 2284234; active = hit-call score of the fitted dose curve at least 0.9, where 1 is the maximum)
# Method in brief: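 Human iPSC-derived cardiomyocytes dosed at 0.2, 1, 10, 100 uM final (0.5% DMSO) for 90 min at 37 C. Hoechst 33342-stained nuclei counted by 10x high-content imaging; POD is EC10, a 10% drop in total cell count versus DMSO.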
# [10] = TAMU_PeakParms_SingleDonor1434_QT: Texas A&M University (TAMU) 1.5-hr Human Induced Pluripotent Stem Cell (iPSC)-derived Cardiomyocytes Calcium (Ca+2) Flux Assay for Cardiotoxicity: QT (decay-rise ratio) (AID 2284235; active = hit-call score of the fitted dose curve at least 0.9, where 1 is the maximum)
# Method in brief: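 iPSC-derived cardiomyocytes (single donor 1434) dosed at 0.2, 1, 10, 100 uM final in 0.5% DMSO, 90 min at 37C. Ca2+ flux fluorescence decay/rise ratio; EC05 (5% increase versus DMSO) as POD, excluding beat-arrest and severe-notch data.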
# Tumor necrosis factor (Homo sapiens), sequence (P01375 whole entry, looked up): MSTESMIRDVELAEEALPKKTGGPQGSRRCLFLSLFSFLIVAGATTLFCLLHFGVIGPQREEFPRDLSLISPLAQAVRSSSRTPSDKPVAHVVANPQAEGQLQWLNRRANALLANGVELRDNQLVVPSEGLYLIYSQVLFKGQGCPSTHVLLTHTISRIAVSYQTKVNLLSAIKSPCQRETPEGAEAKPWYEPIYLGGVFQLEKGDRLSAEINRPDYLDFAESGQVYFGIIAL
compound,measurement,setting,value
COc1cnc(OC)n2nc(NS(=O)(=O)c3c(OCC(F)F)cccc3C(F)(F)F)nc12,outcome,[1],inactive
same,outcome,[2],inactive
same,outcome,[3],inactive
same,outcome,[4],inactive
same,outcome,[5],inactive
same,outcome,[6],inactive
N#Cc1nn(-c2c(Cl)cc(C(F)(F)F)cc2Cl)c(N)c1S(=O)C(F)(F)F (stereo not drawn),outcome,[7],inactive
same,AC50,[8],40 µM (active)
COC(=O)N(OC)c1ccccc1COc1ccn(-c2ccc(Cl)cc2)n1,AC50,[8],90.1 µM (active)
CCCCNC(=O)n1c(NC(=O)OC)nc2ccccc21,outcome,[7],inactive
same,AC50,[8],15 µM (active)
CN(C)C(=S)SSC(=S)N(C)C,AC50,[8],7.92 µM (active)
CO/C=C(/C(=O)OC)c1ccccc1Oc1cc(Oc2ccccc2C#N)ncn1,outcome,[8],inactive
CCCCOC(=O)c1ccccc1C(=O)OCCCC,outcome,[8],inactive
CCOc1cc(Oc2ccc(C(F)(F)F)cc2Cl)ccc1[N+](=O)[O-],outcome,[8],inactive
Cc1ccc(-c2c(Cl)nc(C#N)n2S(=O)(=O)N(C)C)cc1,AC50,[8],0.564 µM (active)
C=CCC1=C(C)C(OC(=O)C2C(C=C(C)C)C2(C)C)CC1=O (stereo not drawn),outcome,[7],inactive
C=CC1(C)OC(=O)N(c2cc(Cl)cc(Cl)c2)C1=O (stereo not drawn),outcome,[8],inactive
CC(C)(C)c1ccc(CSc2cnn(C(C)(C)C)c(=O)c2Cl)cc1,outcome,[8],inactive
CCCCC(CC)COC(=O)c1ccccc1C(=O)OCC(CC)CCCC (stereo not drawn),outcome,[8],inactive
CCCCNC(=O)OCC#CI,AC50,[9],4.75 µM (active)
same,outcome,[10],inactive
CNC(=O)ON=CC(C)(C)SC,outcome,[10],inactive

# Source: PubChem BioAssay (EPA / NIEHS)
